Measured values taken from PubChem BioAssay (NCATS).
Where “and” joins values, the source holds several entries; their conditions need not be identical. Equal entries are not always repeated. Inconclusive results are not listed. Entries that show only a call come without a potency. More than one record can exist for a structure, and the calls need not agree. Calls of active or inactive are those of the source. Calls come from the whole dose curve; as a rule, active = well fitted inhibition curve with a large enough effect; inconclusive = small, poorly fitted or top-dose-only effect; inactive = flat fitted curve, though single readings scatter. *1 amine or outer side, *2 acyl side, *3 side chain or, on linkers, in order; H or OH if unused. Where a SMILES comes first, the peptide text is derived from it. Bridges are numbered along the chain shown (N, C = ends). [ ]: non-standard residue; d: D form. The star is where a group is joined. ξ: configuration not given here. ξhTyr(3S-OH,4S-OH,3'-OSO3H) = NC(C(=O)O)[C@H](O)[C@@H](O)c1ccc(O)c(OS(=O)(=O)O)c1; Orn(4R-OH,5R-OH) = O=C([C@H](C[C@@H](O)[C@@H](O)N[*:3])N[*:1])[*:2]; X2 = CCCCCOc1ccc(-c2cc(-c3ccc(C(=O)*)cc3)no2)cc1; X3 = C[C@H]1CN([*:1])C(C(=O)[*:2])[C@H]1O; ξGln(3R-OH) = NC(=O)C[C@@H](O)C(N)C(=O)O; ξPro(4R-OH) = O=C(O)C1C[C@@H](O)CN1; ξThr(3R) = C[C@@H](O)C(N)C(=O)O

Columns and labels:
[1] = target: Glutathione peroxidase 1 (Homo sapiens) (UniProt P07203); experiment: Primary qHTS Assay for Inhibitors of Recombinant Selenoprotein Glutathione Peroxidase 1 (GPX1) (AID 1845191); note: nearly all actives have a fitted effect of over 65% in size
Glutathione peroxidase 1 (Homo sapiens), sequence (P07203 whole entry, looked up): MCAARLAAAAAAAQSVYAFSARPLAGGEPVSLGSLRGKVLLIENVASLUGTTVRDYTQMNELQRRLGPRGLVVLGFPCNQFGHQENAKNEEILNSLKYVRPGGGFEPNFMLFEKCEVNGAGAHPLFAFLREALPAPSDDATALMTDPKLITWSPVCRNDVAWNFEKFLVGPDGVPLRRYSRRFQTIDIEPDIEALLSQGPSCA
Summary of the method: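 Recombinant GPX1 (10 nM final) was preincubated with compound for 30 min at room temperature, then reacted with 1 mM GSH, 0.5 mM CHP, 0.5 mM NADPH and 100 nM glutathione reductase; NADPH fluorescence (340/450 nm) was read at 0 and 15 min.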

[2] = target: Phospholipid hydroperoxide glutathione peroxidase GPX4 (Homo sapiens) (UniProt P36969); experiment: Primary qHTS Assay for Inhibitors of Recombinant Selenoprotein Glutathione Peroxidase 4 (GPX4) (AID 1845192); note: nearly all actives have a fitted effect of over 65% in size; note: potency is the fitted concentration of half-maximal effect; for activity change, negative = inhibition: series mostly up to about 50 µM
Phospholipid hydroperoxide glutathione peroxidase GPX4 (Homo sapiens), sequence (P36969 whole entry, looked up): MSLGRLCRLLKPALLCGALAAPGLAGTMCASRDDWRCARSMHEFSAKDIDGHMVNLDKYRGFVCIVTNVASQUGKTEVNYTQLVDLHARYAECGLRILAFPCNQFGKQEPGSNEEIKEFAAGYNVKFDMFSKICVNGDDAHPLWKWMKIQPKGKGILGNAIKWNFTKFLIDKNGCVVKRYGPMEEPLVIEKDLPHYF
Summary of the method: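 GR-coupled readout: 100 nM GR, 1 mM GSH, 0.5 mM NADPH; NADPH fluorescence (ex 340/em 450 nm) read at t=0 and after 15 min RT. GPX4 200 nM, preincubated 30 min with compound; substrate 0.5 mM CHP.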

[3] = target: Luciferin 4-monooxygenase (Photinus pyralis) (UniProt P08659); experiment: Primary firefly luciferase (FLuc) qHTS assay for identification of artifact compounds. (AID 1845220); note: nearly all actives have a fitted effect of over 60% in size; for activity change, negative = inhibition: series mostly up to about 54 µM
Summary of the method: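 Reaction readout was CCD-imaged luminescence, taken 5 min after adding 10 nM purified firefly enzyme to compound-treated wells holding 10 uM luciferin and ATP in pH 7.6 buffer.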

Compound | Potency [1] | Potency [2] | outcome [3] | Potency [3] | activity change, negative = inhibition [3]
C[C@@H]1O[C@@H](O[C@H]2[C@H](O[C@H]3[C@H](O[C@H]4CC[C@@]5(C)C(CC[C@]6(C)C5CC=C5[C@@H]7CC(C)(C)CC(=O)[C@]7(C)CC[C@]56C)[C@@]4(C)CO)O[C@H](C(=O)O)[C@@H](O)[C@@H]3O)O[C@H](CO)[C@H](O)[C@@H]2O)[C@H](O)[C@H](O)[C@H]1O (stereo partly drawn) | inactive | inactive | inactive [at 11.6 µM] |  | 
CC(=O)O[C@@H]1[C@H](O[C@@H]2OC[C@](O)(CO)[C@H]2O)[C@@H](O[C@@H]2O[C@@H](C)[C@H](O)[C@@H](O[C@@H]3O[C@H](CO)[C@@H](O)[C@H](O)[C@H]3O)[C@H]2O)[C@H](OC(=O)[C@]23CCC(C)(C)C[C@H]2C2=CCC4[C@@]5(C)C[C@H](O)[C@H](O[C@@H]6O[C@H](C(=O)O)[C@@H](O)[C@H](O)[C@H]6O)[C@@](C)(C(=O)O)C5CC[C@@]4(C)[C@]2(C)CC3)O[C@@H]1C (stereo partly drawn) | inactive | inactive | inactive [at 11.6 µM] |  | 
O=C(/C=C/c1ccc(O)cc1)O[C@H]1[C@H](OC2CCCCC2O)O[C@H](CO)[C@@H](O)[C@@H]1O (stereo partly drawn) | inactive | inactive |  | inactive | 
C=C1CC[C@@H]2[C@@](C)(CO[C@@H]3O[C@H](CO)[C@@H](O)[C@H](O)[C@H]3O)[C@H](O)CC[C@@]2(C)[C@@H]1CC/C(C)=C/CO[C@@H]1O[C@H](CO)[C@@H](O)[C@H](O)[C@H]1O | inactive | inactive |  | inactive | 
CC1=CC(=O)CC(C)(C)[C@@]1(O)/C=C/C(C)O[C@@H]1O[C@H](CO)[C@@H](O)[C@H](O)[C@H]1O (stereo partly drawn) | inactive | inactive |  | inactive | 
CC1(CO)CCCC2(C)C3COC(=O)C3=CC(O)C12 (stereo not drawn) | inactive | inactive |  | inactive | 
Cc1nnc(-c2ccc3occ(-c4ccc(S(C)=O)cc4)c3c2)o1 (stereo not drawn) | inactive | inactive |  | inactive | 
C/C=C(\C)C(=O)O[C@H]1C=CC(=O)O[C@H]1/C=C/[C@H](O)[C@@H](C)O | inactive | inactive |  | inactive | 
COc1cccc(C)c1C(=O)O[C@@H]1C[C@H](O[C@H]2[C@H](O)C[C@H](O[C@@H]3CCC[C@H]4[C@H]3C=C[C@@H]3CCCC/C=C/[C@H]5C=C(C(=O)O)[C@@H](C)C[C@@]56OC(=O)C(=C6O)OC(=O)[C@@]34C)O[C@@H]2C)O[C@H](C)[C@H]1O | inactive | inactive |  |  | 4.15% [at 11.6 µM] (inactive)
N#Cc1ccc(C2CCCc3cncn32)cc1 (stereo not drawn) | inactive | inactive |  | inactive | 
Cc1occc1C(=O)n1ccnc1 | inactive | inactive |  | inactive | 
CC(=C\C(C)O)/C=C(\C)C(=O)CC1CC(CC(N)=O)CC(=O)O1 (stereo not drawn) | inactive | inactive |  | inactive | 
CC(=O)O[C@@]1(C)[C@@H]2CC(=C(C)C)C(=O)C[C@@]2(C)CC[C@H]1OC(=O)C1(C)OC1C (stereo partly drawn) | inactive | inactive |  | inactive | 
COc1cc(C2Oc3c(OC)cc(/C=C/C(=O)OC4CC(O)(C(=O)O)CC(O)C4O)cc3C2CO)ccc1O (stereo not drawn) | inactive | inactive |  | inactive | 
CC1=C2CC(=O)C(C)CC/C=C(\C)CC2(O)OC1=O (stereo not drawn) | inactive | inactive |  | inactive | 
CC(C)c1ccc2c(c1)C(=O)CC1C(C)(C(=O)O)CCCC21C (stereo not drawn) | inactive | inactive |  | inactive | 
COC(=O)C1(O)C(OC(C)=O)CCC2C3(CC(c4ccoc4)OC3=O)C(C)=CCC21C(=O)OC (stereo not drawn) | inactive | inactive |  | inactive | 
O=C(O)c1ccc(NC(=O)[C@H](CC2CCCC2)n2cnc(C(F)(F)F)c2)nc1 | inactive | inactive |  | inactive | 
COc1cc(C)c(C(=O)NC2C(C)OC(OC3CCC(C)C4C3C=C(C)C3/C(C)=C\CC/C(C)=C/C5(C)C=C(C(=O)O)C(C)CC56OC(=O)/C(=C(\O)C34C)C6=O)C(O)C2(C)O)c(O)c1 (stereo not drawn) | inactive | inactive | inactive [at 11.6 µM] |  | 
C[C@H](O)C(O)(C(=O)OCc1ccccc1NC(=O)CCC(N)C(=O)O)[C@H](C)O (stereo partly drawn) | inactive | inactive |  | inactive | 
CC1=CC23[C@H](C=C(C(=O)O)[C@@H]2COC(=O)[C@]3(O)CO)[C@@H]1C (stereo partly drawn) | inactive | inactive |  | inactive | 
C/C=C/C=C/C(=O)OC1CC/C=C/C(O)C(O)C(CCC)OC1=O (stereo not drawn) | inactive | inactive |  | inactive | 
C[C@@H](NC(=O)c1cc(C(=O)N[C@@H](Cc2ccccc2)[C@H](O)CNC2CC2)cc(N(C)S(C)(=O)=O)c1)c1ccccc1 | inactive | inactive |  | inactive | 

Compound | Potency [1] | Potency [2] | outcome [3] | Potency [3] | activity change, negative = inhibition [3]
CC(C)CC(=O)OC[C@@]1(O)C[C@@]23CC[C@H]4[C@@](C)(CCC[C@@]4(C)C(=O)O)[C@@H]2CC[C@@H]1C3 | inactive | inactive |  | inactive | 
CC(=O)NC(Cc1ccccc1)C(=O)NC(C(=O)O)C(C)C (stereo not drawn) (Ac-Phe-Val-OH; configuration not given here) | inactive | inactive |  | inactive | 
COc1ccc(Oc2c(Cl)cnn(C3c4ccccc4-c4ccccc43)c2=O)cc1 | inactive | inactive |  | inactive | 
COc1cc(/C=C/C(=O)OC[C@H]2O[C@@H](OC3OC=C(C(=O)O)C4C(O)CC(C)(O)C34)[C@H](O)[C@@H](O)[C@@H]2O)cc(OC)c1O (stereo partly drawn) | inactive | inactive |  | inactive | 
O=C(/C=C/c1ccc(O)c(O)c1)OC[C@H]1O[C@@H](OC2CCCCC2O)[C@H](O)[C@@H](O)[C@@H]1O (stereo partly drawn) | inactive | inactive |  | inactive | 
Cc1cc(C(=O)N2Cc3cnn(C)c3Nc3ccccc32)ccc1CNC(=O)N1CCN(Cc2cc(O)cc(O)c2)CC1 | inactive | inactive |  | inactive | 
CNC(C)C(=O)NC(C(=O)N1CCCC1C(=O)Nc1cccc2ncccc12)C(C)C (stereo not drawn) | inactive | inactive |  | inactive | 
OCC1OC(Oc2cc(O)cc(/C=C/c3ccc(OC4OC(CO)C(O)C(O)C4O)cc3O)c2)C(O)C(O)C1O (stereo not drawn) | inactive | inactive |  | inactive | 
CC(CCc1ccc(O)cc1)O[C@@H]1O[C@H](CO[C@@H]2OC(CO)[C@H](O)[C@H]2O)[C@@H](O)[C@H](O)[C@H]1O (stereo partly drawn) | inactive | inactive |  | inactive | 
C/C=C/C=C/C(O)=C1/C(=O)[C@]2(C)C3/C(=C(O)/C=C/C=C/C)C(=O)C4(C)C1[C@]1(C)O[C@@]4(O)[C@@]3(C)O[C@@]12O | inactive | inactive |  | inactive | 
CC1(C)CC[C@]2(C(=O)O[C@@H]3O[C@H](CO[C@@H]4O[C@H](CO[C@@H]5O[C@H](CO)[C@H](O)[C@H](O)[C@H]5O)[C@@H](O)[C@H](O)[C@H]4O)[C@@H](O)[C@H](O[C@@H]4O[C@H](CO)[C@@H](O)[C@H](O)[C@H]4O)[C@H]3O)[C@H](O)C[C@]3(C)C(=CCC4[C@@]5(C)CC[C@H](O[C@@H]6OC[C@@H](O)[C@H](O)[C@H]6O)[C@@](C)(C(=O)O)C5CC[C@]43C)[C@@H]2C1 (stereo partly drawn) | inactive | inactive | inactive [at 11.6 µM] |  | 
CCC(C)(C)C1CCc2c(sc(NC(=O)c3ccc(Br)cc3)c2C#N)C1 (stereo not drawn) | inactive | inactive |  | inactive | 
COc1ccc(/C=C/C(=O)O[C@@H]2[C@@H](O[C@@H]3O[C@H](CO)[C@@H](O)[C@H](O)[C@H]3O)[C@@H](O)[C@H](O[C@H]3C4C=CO[C@@H](O[C@@H]5O[C@H](CO)[C@@H](O)[C@H](O)[C@H]5O)C4[C@@]4(CO)O[C@@H]34)O[C@H]2C)cc1 (stereo partly drawn) | inactive | inactive |  |  | -3.03% [at 11.6 µM] (inactive)
CCC(C)/C=C(C)/C=C/C(=O)C1CCC(O)C(C)(O)C1=O (stereo not drawn) | inactive | inactive |  | inactive | 
COc1ccc(OC2OC(CO[C@@H]3O[C@@H](C)[C@H](O)[C@@H](O)[C@H]3O)C(O)C(O)C2O)cc1OC (stereo partly drawn) | inactive | inactive |  | inactive | 
C=CC1(C)CC2CCC3C(C)(C(=O)O)CCCC3(C)C2=CC1=O (stereo not drawn) | inactive | inactive |  | inactive | 
COc1cc(/C=C/C(=O)O[C@H]2C[C@@H]3C(C(=O)O)=CO[C@@H](O[C@@H]4O[C@H](CO)[C@@H](O)[C@H](O)[C@H]4O)[C@@H]3[C@H]2C)ccc1O | inactive | inactive |  | inactive | 
CC1(C(=O)O)CCCC2(C)C3CC4C5CC3(CCC12)CC45C (stereo not drawn) | inactive | inactive |  | inactive | 
CC1=CCC2C(C)(C)CCCC2(C)C1CC12OC1C(O)C(CO)=CC2O (stereo not drawn) | inactive | inactive |  | inactive | 
CC1(C)CC2C(O)C3=C(CC(C)(O)C2C1)C(=O)OC3 (stereo not drawn) | inactive | inactive |  | inactive | 
CC(=O)OC12CC(C)C(OC(=O)c3ccccc3)C1/C=C(/C)C(OC(=O)c1ccccc1)CC(=O)C(C)(C)/C=C/C(C)C2=O (stereo not drawn) | inactive | inactive |  | inactive | 
CC1(C)CC[C@]2(C(=O)O[C@@H]3O[C@H](CO[C@@H]4O[C@H](CO)[C@@H](O)[C@H](O)[C@H]4O)[C@@H](O)[C@H](O[C@@H]4O[C@H](CO)[C@@H](O)[C@H](O)[C@H]4O)[C@H]3O)[C@H](O)C[C@]3(C)C(=CCC4[C@@]5(C)CC[C@H](O[C@@H]6OC[C@@H](O)[C@H](O)[C@H]6O)[C@@](C)(C(=O)O)C5CC[C@]43C)[C@@H]2C1 (stereo partly drawn) | inactive | inactive | inactive [at 11.6 µM] |  | 
CCCCCOc1ccc(-c2cc(-c3ccc(C(=O)N[C@H]4C[C@@H](O)[C@@H](O)NC(=O)C5[C@@H](O)[C@@H](C)CN5C(=O)C([C@H](O)CC(N)=O)NC(=O)C([C@H](O)[C@@H](O)c5ccc(O)c(OS(=O)(=O)O)c5)NC(=O)C5C[C@@H](O)CN5C(=O)C([C@@H](C)O)NC4=O)cc3)no2)cc1 (stereo partly drawn) (X2-[Orn(4R-OH,5R-OH)][ξThr(3R)][ξPro(4R-OH)][ξhTyr(3S-OH,4S-OH,3'-OSO3H)][ξGln(3R-OH)][X3]; lactam 1-C) | inactive | inactive and 2 µM (active) |  | inactive | 
